Sampled rows, rich in hits. Any-hit rate of the full collection: about 1.3%.
LANA-H2B inh = blocks KSHV LANA binding to histone H2A/H2B. 0.6% of 320,000 active. AID 2629. cell-free LANA-H2A/H2B peptide, fluorescence polarization. inhibition, % (no concentration beside the values). Q9QR71; in the data active = inhibition mostly above about 10%, no sharp cut-off; inactive = mostly below about 6.7%
RTF Ca sens act = cardiac RTF calcium sensitization; AID 493008; 0.24% of 340,000 active; activation, % at 7.2 µM; IANBD-labeled TnC RTF fluorescence at EC20 calcium; 0% EC20 calcium, 100% full calcium; P19429+P45379;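 active = activation above the mean over all tested compounds plus 3 SD, cut at about 30% in these data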;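 also: rise in fluorescence read as greater calcium sensitivity of cardiac thin filaments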
Cardiac RTF inh = cardiac RTF calcium desensitization. P19429+P45379. IANBD-labeled cardiac RTF, Ca2+ fluorescence. inhibition, % at 7.15 µM. 0.12% of 340,000 active;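 active = inhibition above the mean inhibition of all tested compounds plus 3 SD, cut at about 17% in these data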;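 also: assay run at fixed EC70 calcium of 1.6 mM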
C-LANA FP = inhibitors of KSHV LANA C-terminal domain DNA binding; AID 504423; 0.078% of 340,000 active; MBP-C-LANA/FAM-LBS DNA binding, fluorescence polarization; inhibition, % at 9 µM;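 active = highest replicate inhibition at or above 60% at 9 µM, even if other replicates fall short; inactive = all replicates below 60% inhibition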
E coli Lon inh = inhibitors of E. coli Lon protease; AID 602123; purified E. coli Lon protease, fluorescence polarization; 0.42% of 360,000 active; inhibition, % at 7.94 µM; in the data active = inhibition above about 13%, passing the limit was not always enough
Target sequence (P0A9M0 whole entry, looked up): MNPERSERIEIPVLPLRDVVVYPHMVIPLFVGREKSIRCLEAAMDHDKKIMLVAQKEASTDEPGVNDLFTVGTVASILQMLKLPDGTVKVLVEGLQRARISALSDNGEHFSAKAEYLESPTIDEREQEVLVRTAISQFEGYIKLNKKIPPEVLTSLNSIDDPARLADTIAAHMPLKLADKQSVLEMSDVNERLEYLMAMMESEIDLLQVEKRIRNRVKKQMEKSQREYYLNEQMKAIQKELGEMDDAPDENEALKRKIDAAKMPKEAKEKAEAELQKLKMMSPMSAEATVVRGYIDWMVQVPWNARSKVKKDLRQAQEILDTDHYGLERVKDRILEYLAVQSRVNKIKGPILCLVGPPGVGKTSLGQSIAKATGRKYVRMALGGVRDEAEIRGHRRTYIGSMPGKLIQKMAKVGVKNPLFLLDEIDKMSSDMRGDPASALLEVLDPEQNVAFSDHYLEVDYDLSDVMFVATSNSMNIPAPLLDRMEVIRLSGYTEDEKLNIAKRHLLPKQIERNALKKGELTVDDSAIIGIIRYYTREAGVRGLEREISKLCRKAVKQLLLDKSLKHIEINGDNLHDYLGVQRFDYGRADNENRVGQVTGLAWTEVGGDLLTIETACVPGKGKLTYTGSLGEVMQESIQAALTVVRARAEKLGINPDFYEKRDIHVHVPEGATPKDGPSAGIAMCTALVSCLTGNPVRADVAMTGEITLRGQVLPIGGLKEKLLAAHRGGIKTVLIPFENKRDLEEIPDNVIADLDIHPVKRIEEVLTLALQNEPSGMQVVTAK
Keap1 Nrf2 FP = disrupts human Keap1 binding to Nrf2 peptide; Keap1 Kelch-Nrf2 peptide fluorescence polarization, 1536-well; inhibition, % at 9.4 µM; 0.15% of 340,000 active; in the data active = inhibition above about 12%;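 also: human Keap1 Kelch domain with fluorescein labeled Nrf2 9mer peptide probe; higher means more block of Keap1 binding to Nrf2 peptide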
eLon confirm = confirmation of E. coli Lon protease inhibitors. shares compounds with E coli Lon inh. 31% of 1,400 active. AID 602230. inhibition, % at 7.94 µM. purified E. coli Lon, fluorescence polarization; in the data active = inhibition above about 16%
Large screens that a line does not name were inactive (follow-up assays come after a bar, where shown).

O=C1CCN(S(=O)(=O)c2cc(C(F)(F)F)ccc2Cl)CC1	none
COc1ccccc1N(CC(=O)NC1CCCC1)C(=O)CCC(=O)Nc1ccccn1	E coli Lon inh 18 | eLon confirm inactive
Cc1cc(C)c(OCC(=O)NCC(C)(C)N2CCOCC2)c(C)c1	none
Cc1ccc(/C=C/C(=O)Nc2cccc3cccnc23)o1	E coli Lon inh 70 | eLon confirm 30
COc1cccc(C2=CC(=O)CC(C)(C)C2=O)c1	E coli Lon inh 12 (no result: LANA-H2B inh, RTF Ca sens act, Cardiac RTF inh, C-LANA FP, Keap1 Nrf2 FP) | eLon confirm inactive
O=C(Cc1c(Cl)cccc1Cl)Nc1ccc(S(=O)(=O)Nc2ncccn2)cc1	E coli Lon inh 19 | eLon confirm inactive
O=C(O)CCCNc1cc(N2CCN(C(=O)c3ccco3)CC2)c2noc3c2c1C(=O)c1ccccc1-3	E coli Lon inh 26 | eLon confirm 132
CC(=O)N1CCc2cc(N=NC3=C(O)CC(C)(C)CC3=O)ccc21	none
CCN1CCN(C(CNS(=O)(=O)c2ccccc2)c2cccnc2)CC1 (stereo unspecified)	E coli Lon inh 19 | eLon confirm inactive
CC1(C)CC(=O)C(C=Nc2ccc(C(=O)c3ccccc3)cc2N=CC2=C(O)CC(C)(C)CC2=O)=C(O)C1	RTF Ca sens act 43.8, E coli Lon inh 13.0 | eLon confirm inactive
CC1ON=C(c2ccc(F)cc2)NC1=O (stereo unspecified)	none (no result: LANA-H2B inh, RTF Ca sens act, Cardiac RTF inh, C-LANA FP, Keap1 Nrf2 FP)
O=C1N=C(N2C=CC(=C3C=CNC=C3)C=C2)/C(=C/N=NC(=O)c2ccccc2O)S1	E coli Lon inh 40.5 | eLon confirm 40.6
COc1ccc(OC)c(NC(=O)CSc2nncc3ccc(OC)c(OC)c23)c1	E coli Lon inh 50 | eLon confirm inactive
COc1cc(/C=C(\C#N)c2nc3ccc(C)cc3[nH]2)c([N+](=O)[O-])cc1OC	none
CCCCNC(=O)C1(C)CCCCN1C(=O)c1sccc1C (stereo unspecified)	E coli Lon inh 22 (no result: LANA-H2B inh, RTF Ca sens act, Cardiac RTF inh, C-LANA FP, Keap1 Nrf2 FP) | eLon confirm inactive
CCCCNC(=O)C1(C)CCN1C(=O)c1c(F)ccc(C)c1F (stereo unspecified)	none (no result: LANA-H2B inh, RTF Ca sens act, Cardiac RTF inh, C-LANA FP, Keap1 Nrf2 FP)
O=C1CN(C(=O)c2ccccc2F)C(c2ccccc2)c2cc(F)ccc2N1 (stereo unspecified)	E coli Lon inh 18.5 | eLon confirm inactive
Cc1ccc(NC(=O)/C=N/OCC(=O)NCc2ccccc2Cl)cc1	none
CN(C)c1ccc2nc3c(=O)[nH]c(=O)nc-3n(CC(O)C(O)C(O)CO)c2c1 (stereo unspecified)	LANA-H2B inh 30, RTF Ca sens act 125, E coli Lon inh 165 | eLon confirm 82
c1ccc(Nc2ccccc2Nc2ccccn2)nc1	E coli Lon inh 33.1 | eLon confirm inactive
CC1=Nc2ccc(C)c3nc(C)cc(c23)N1c1ccc(C)cc1	none
COc1cccc(NC(=O)C2CCN(S(=O)(=O)c3ccc4c(c3)CC(C)N4C(C)=O)CC2)c1 (stereo unspecified)	none
COc1cc(CN2CCN(CC3CC3)CC2CCO)cc(OC)c1 (stereo unspecified)	none
CC(C)CN1C(=O)C(=O)N(CC(=O)N(C)CC(=O)Nc2ccc(F)cc2)C1=O	none
N#CC(CCc1ccc([N+](=O)[O-])cc1)(CCc1ccc([N+](=O)[O-])cc1)C(N)=O	E coli Lon inh 52 (no result: LANA-H2B inh) | eLon confirm 31
CC(=O)Nc1cc(-c2ccccc2N(C)C)cn2c(-c3ccc(S(C)(=O)=O)cc3)cnc12	E coli Lon inh active (no result: LANA-H2B inh, RTF Ca sens act, Cardiac RTF inh, C-LANA FP, Keap1 Nrf2 FP) | eLon confirm 55.1
COc1ccc(Cl)cc1S(=O)(=O)n1ccnc1C(C)C	E coli Lon inh 17 | eLon confirm inactive
COc1ccc(CCNC(=O)CSc2nnc3ccc(-c4cccnc4)nn23)cc1	none
COc1ccc(/C=C/C(=O)Oc2ccc(/C=N/NC(=O)c3ccncc3)cc2)cc1	none
O=C(CNC(=O)c1ccc(-c2ccccc2)cc1)Nc1ccc(S(=O)(=O)Nc2ncccn2)cc1	E coli Lon inh 30 | eLon confirm 43
Cc1[nH]c2ccccc2c1/C=N\NC(=O)c1ccco1	E coli Lon inh 158.9 | eLon confirm inactive
Cc1ccc(C(=O)N2CCN(c3ccccn3)CC2)cc1	none
O=C(Nc1ccc(C(=O)N2CCN(c3ccc(F)cc3)CC2)cc1)C1=CSCCO1	none
N#CC1=C(N)C2=C(N3CCCCC3)CCCC2C1(C#N)C#N (stereo unspecified)	E coli Lon inh 24.0 | eLon confirm inactive
COc1ccc(C(=O)CC(=O)C(=O)Nc2cccc(C(C)=O)c2)cc1	none
COc1ccc2cnnc(SCC(=O)Nc3ccccc3)c2c1OC	none
N#Cc1ccc(-c2ccc(OCC(=O)NCC(=O)Nc3ccc(F)c(F)c3F)cc2)cc1	none
COc1cccc(=O)c2c(C)n(-c3ccc(C(=O)O)cc3)c(C)c12	E coli Lon inh 27.0 | eLon confirm inactive
CC(=O)n1nc(-c2ccc(C)cc2)nc1NCc1ccc(F)cc1	E coli Lon inh 18.2 (no result: LANA-H2B inh) | eLon confirm inactive
COc1cccc(F)c1C(=O)NC(=O)Nc1ccc2nc(C)oc2c1	RTF Ca sens act 45, E coli Lon inh 110 | eLon confirm inactive
CCC(=O)Nc1ccc(C(=O)CN2C(=O)NC3(CCCCCC3)C2=O)cc1	none
CC1(C)CC(=O)C(C=Nc2cccnc2/N=C/C2=C(O)CC(C)(C)CC2=O)=C(O)C1	E coli Lon inh 52.0 | eLon confirm inactive
CCOC(=O)c1c([N+](=O)[O-])c(C)[nH]c(=O)c1C#N	none
CSC1=NC(=O)/C(=C/c2ccc(SC)cc2)S1	E coli Lon inh 25 | eLon confirm inactive
COc1ccc(NC(=O)CN(C)C(=O)CSc2ccc(Br)cc2)cc1	none
COc1ccc(NC(=O)N(C)C[C@@H]2OCc3cnnn3CCCC(=O)N([C@@H](C)CO)C[C@H]2C)cc1	none (no result: LANA-H2B inh, RTF Ca sens act, Cardiac RTF inh, C-LANA FP, Keap1 Nrf2 FP)
Cc1cc(Br)cn2c(Cc3ccsc3)c(C3CCCCC3)nc12	E coli Lon inh 49.9 (no result: LANA-H2B inh, RTF Ca sens act, Cardiac RTF inh, C-LANA FP, Keap1 Nrf2 FP) | eLon confirm 53.5
Cc1c(N2C(=O)/C(=C/c3ccccc3)SC2=S)c(=O)n(-c2ccccc2)n1C	none
O=c1[nH][nH]c(=O)n1-c1ccccc1	none
CCc1ccc(NC(=O)c2cccc(NC3=NC4CS(=O)(=O)CC4S3)c2)cc1 (stereo unspecified)	E coli Lon inh 24 | eLon confirm inactive
COc1ccc(-c2nc3c(C)cc(Br)cn3c2Cc2ccc(C)cc2)cc1OC	E coli Lon inh 28.1 (no result: LANA-H2B inh, RTF Ca sens act, Cardiac RTF inh, C-LANA FP, Keap1 Nrf2 FP) | eLon confirm inactive
CCN(CC)c1ccc(/C=N/NC(=O)c2cc3ccccc3[nH]2)cc1	E coli Lon inh 16.1 | eLon confirm inactive
CCCCn1c(SCC(=O)c2ccc(O)c(O)c2)nc2ccsc2c1=O	none
CCOc1ccc(CCNC(=O)COC(=O)c2ccc(C)c([N+](=O)[O-])c2)cc1OCC	none
COc1ccc(CC2(CO)CCN(Cc3cccc4nccnc34)CC2)cc1	none
Cc1ccc(C(=O)CC2(O)C(=O)Nc3ccccc32)s1 (stereo unspecified)	none
NS(=O)(=O)c1ccc(NS(=O)(=O)c2ccc(C3CNC(=O)C3)cc2)cc1 (stereo unspecified)	E coli Lon inh 19 | eLon confirm inactive
